NCOA3 inh: human NCOA3 inhibition | HEK293 GAL4-SRC3 luciferase reporter, luminescence | inhibition, % at 3.6 µM | hit rate 0.17% among 360,000;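 active = inhibition above a per-campaign cutoff, the mean of all compounds plus 3 SD, cut at about 60% in these data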;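 also: higher means less SRC3-driven luciferase light from the GAL4 reporter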
COUP-TFII inh: inhibitors of human COUP-TFII (NR2F2); P24468; inhibition, % at 8.6 µM; hit rate 0.7% among 370,000; HEK293T NGFI-A luciferase reporter, luminescence;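 active = inhibition above a per-plate cutoff, mean inhibition of test wells between control levels plus 3 SD, cut at about 38% in these data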;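 also: cells cotransfected with COUP-TFII expression vector driving the NGFI-A reporter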
LRH-1 inv ag: suppresses constitutive activity of human LRH-1. O00482. HEK293T StAR-luciferase reporter, LRH-1 transfected, 24 h. inhibition, % at 3.6 µM. hit rate 0.13% among 360,000. AID 602396;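 active = inhibition above the mean inhibition of all tested compounds plus 3 SD, cut at about 73% in these data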
Target sequence (O00482 whole entry, looked up): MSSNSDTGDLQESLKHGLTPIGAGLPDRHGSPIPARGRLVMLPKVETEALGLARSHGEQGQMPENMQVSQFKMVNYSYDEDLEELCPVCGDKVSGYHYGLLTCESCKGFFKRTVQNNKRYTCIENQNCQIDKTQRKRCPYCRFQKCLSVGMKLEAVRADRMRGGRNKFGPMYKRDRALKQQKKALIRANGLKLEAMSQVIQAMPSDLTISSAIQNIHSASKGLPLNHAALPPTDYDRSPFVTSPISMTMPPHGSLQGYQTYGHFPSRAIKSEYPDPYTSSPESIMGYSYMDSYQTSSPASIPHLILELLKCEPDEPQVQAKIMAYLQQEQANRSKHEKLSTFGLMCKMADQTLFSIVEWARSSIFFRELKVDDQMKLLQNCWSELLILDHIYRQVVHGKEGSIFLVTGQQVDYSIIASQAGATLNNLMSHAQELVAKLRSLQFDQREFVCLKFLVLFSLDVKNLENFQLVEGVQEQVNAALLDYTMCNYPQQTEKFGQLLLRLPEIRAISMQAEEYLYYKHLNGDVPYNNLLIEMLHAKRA
SRC2 inh: human SRC2 (NCOA2) inhibition; Q15596; HEK293 GAL4-SRC2 luciferase reporter, luminescence; inhibition, % at 9 µM; hit rate 0.17% among 370,000;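 active = inhibition above the mean inhibition of all tested compounds plus 3 SD, set per campaign, cut at about 52% in these data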
SRC1 inh: inhibits human SRC1 coactivator. inhibition, % at 3.6 µM. AID 588354. HEK293 GAL4-SRC1 luciferase reporter, luminescence. hit rate 0.12% among 360,000;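 active = inhibition above the campaign mean plus 3 SD, with each screening campaign given its own cutoff, cut at about 60% in these data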
Gal4-VP16 ctr: counter-screen for COUP-TFII antagonists: inhibitors of VP16. HEK293 Gal4-VP16 luciferase reporter, luminescence. shares compounds with COUP-TFII inh. AID 687007. hit rate 25% among 2,500. inhibition, % at 8.5 µM; in the data active = inhibition above about 13%
COUP-TFII conf: COUP-TFII (NR2F2) inhibition, confirmation assay | shares compounds with COUP-TFII inh | HEK293 NGFI-A luciferase reporter, luminescence | inhibition, % at 8.5 µM | hit rate 45% among 2,500;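 active = mean inhibition over three repeats above a set limit taken from the earlier primary screen, cut at about 38% in these data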
Hits are given with their value; n = inactive; x = no result given; ! = not active in a repeat. This is a sample that favours compounds with a hit; in the whole collection about 0.84% have one here.

SMILES	NCOA3 inh	COUP-TFII inh	LRH-1 inv ag	SRC2 inh	SRC1 inh	Gal4-VP16 ctr	COUP-TFII conf
CC(=O)OC1CCC2(C)C(CCC3C4CC=C(C(C)=O)C4(C)OC(=O)CC32)C1 (centres undefined)	n	57	n	59	n	37	44
O=S1(=O)c2ccc(N3CCSCC3)cc2Oc2ccccc2CN1Cc1cn(Cc2ccccc2C(F)(F)F)nn1	x	n	x	n	x	x	x
CC1=CC(=O)C(C(C)C)=C/C1=N\OS(=O)(=O)c1ccccc1	x	82	x	x	x	n	n
Cn1c(CCN2CCN(c3ccccn3)CC2)nc2cc(NC(=O)COc3ccc(Cl)cc3)ccc21	n	61.0	n	n	n	n	59.5
CC(=O)Nc1nc2cc3c(cc2s1)OCO3	n	n	n	n	n	x	x
COC(=O)c1ccc2nc(NC(=O)C(C)(C)C)sc2c1	n	66	n	n	n	n	n
CCN(CC)CCOC(=O)/C=C/c1ccccc1	n	n	n	n	n	x	x
CC(c1c[nH]c2ccccc12)c1c[nH]c2ccc(Br)cc12 (centres undefined)	x	n	x	n	x	x	x
Cc1cc(C2=NNC(=NC3CC3)SC2)c(C)n1-c1ccccc1F	89	97	89	93	93	94	108
CN(C)Cc1nc2ccccc2c(=O)n1Cc1nc(-c2cc3ccccc3o2)cs1	n	n	n	n	n	x	x
CCN1C=CC(=C2C(=O)c3ccccc3C2=O)C=C1	n	70	n	65	n	31	n
Cc1ccc(S(=O)(=O)c2cccc(S(=O)(=O)N3CCOCC3)c2)cc1S(=O)(=O)N1CCOCC1	n	n	n	n	n	x	x
CN(C)c1ccc(Nc2ncnc3ccc(Br)cc23)cc1	n	38	n	n	n	n	n
CN(CC(=O)Nc1ccncc1)S(=O)(=O)c1ccc(Br)cc1	n	n	n	n	n	x	x
CC(=O)OC12CCCN(C1)/C(=C/c1cccc(Cl)c1)C2 (centres undefined)	x	n	x	n	x	x	x
COc1cccc(/C=N/Nc2nccnc2Cl)c1O	n	n	n	n	n	x	x
COc1cc(SC)ccc1C(=O)Nc1nc2ccccc2[nH]1	92	100	93	95	93	96	108
COC1CC(C)C(OC)c2cc(O)cc(c2O)NC(=O)C(C)=CC=CC(C)C(OC(N)=O)C(C)=CC(C)C1OC (centres undefined)	n	n	n	n	n	x	x
O=C(CSc1nnc(-c2ccccn2)n1-c1ccccc1)Nc1cccc2ccccc12	x	n	x	n	x	x	x
CN1/C(=C/c2cccc[n+]2CCO)Sc2ccccc21	n	n	n	n	n	x	x
COc1ccc(NC(=O)Cn2c(C)cc(=O)c3ccccc32)cc1	n	55	n	n	n	n	n
Cc1cc(C)n(-c2ccc(C(=O)Nc3ccc(C)c(S(=O)(=O)N4CCOCC4)c3)cc2)n1	n	51	n	n	n	n	n
Cc1ccc(S(=O)(=O)Nc2ccccc2C(=O)Nc2nc(-c3ccc(F)cc3)cs2)cc1	n	66	n	n	n	n	n
NC(COCc1ccccc1)c1csc(Nc2ncccn2)n1 (centres undefined)	n	n	n	n	n	x	x
c1cc2c(cc1C1=NNC(=NC3CC3)SC1)OCCO2	66	46	n	61	n	52	76
SMILES	NCOA3 inh	COUP-TFII inh	LRH-1 inv ag	SRC2 inh	SRC1 inh	Gal4-VP16 ctr	COUP-TFII conf
COc1cc(C(=O)OCC(=O)Nc2sccc2C(N)=O)cc(OC)c1OC	n	n	n	n	n	x	x
NCCCCCc1nnc(SCc2ccccc2Cl)o1	n	55	n	59	n	42	n
c1nc(N2CCOCC2)c2c3c(sc2n1)CCCC3	n	n	n	n	n	x	x
CCOc1ccc(-c2csc(Cn3c(CN4CCN(C)CC4)nc4ccccc4c3=O)n2)cc1	n	39	n	n	n	n	n
C=C(C(=O)c1ccccc1)C(c1ccccc1)C(C)C(=O)c1ccccc1 (centres undefined)	n	n	n	n	n	x	x
COC(=O)[C@]12C[C@H](CC(=O)N3CCCCC3)C(=O)N(CCC3=CCCCC3)C1=C[C@H](C(C)(C)C)O[C@@H]2C	x	n	x	n	x	x	x
CCOC(=O)Nc1ccc2c(c1)[C@]1(CC(=O)N(CC(C)C)C1c1ccccc1)C(=O)N2C (some centres undefined)	x	n	x	n	x	x	x
COc1ccc(NC(=O)/C(Cl)=C(/Cl)S(=O)Cc2ccccc2)cn1 (centres undefined)	n	61.4	n	83.8	n	88.2	100.0
O=C(Nc1c(F)cccc1F)c1cnc(N2CCN(c3ccccn3)CC2)c2ccccc12	n	n	n	n	n	x	x
Cc1ccc(Oc2ccc(C(=O)NCc3ccncc3)cc2)cc1	n	74	n	n	n	n	41
Oc1ccc2ccccc2c1CN1CCCCC1	n	44.8	n	n	n	n	n
COC(=O)c1ccc2nc(Nc3nc4ccc(F)cc4s3)sc2c1	n	52	n	n	n	n	58
O=c1c2cc3ccccc3nc2ncn1CCc1ccc(Cl)cc1	x	n	n	n	x	x	x
COc1ccc(NS(=O)(=O)c2ccc(N3CCOCC3)c(N)c2)cc1	n	48	n	n	n	n	n
COc1ccccc1CNC(=O)NC1CCN(CC(=O)Nc2ccc3c(c2)OCCO3)CC1	x	n	x	n	x	x	x
Cc1ccc(/C=N/Nc2ccc(C(=O)O)cc2)s1	n	40.5	n	n	n	n	n
Cc1c(/C(O)=C2\C(=O)C(=O)N(CCCN(C)C)C2c2ccccc2)cnn1-c1ccccc1 (centres undefined)	n	50.5	n	n	n	n	n
C=C(C(=O)c1ccccc1)C(C)C(=C)C(=O)c1ccccc1	n	58	n	n	n	47	87
Cc1ccc(-c2nn3c(C)nnc3s2)cc1NC(=O)c1ccc(-c2cccc(Cl)c2)o1	n	56!	n	n	n	n	n
CC(=O)CC[C@@H]1CC[C@]2(CCCN(S(=O)(=O)c3ccccc3)C2)O1	x	n	x	n	x	x	x
CCOc1ccc(C(=O)Cc2ccccc2)cc1	n	n	n	n	n	x	x
O=C(Nc1ccc(N2CCCCCC2)cc1)c1cccc(S(=O)(=O)N2CCOCC2)c1	n	46	n	n	n	n	38
CCOc1cc(S(=O)(=O)NCc2ccncc2)ccc1Cl	n	74	n	n	n	n	63
Clc1ccccc1CN(Cc1ccccc1)c1ncnc2nc[nH]c12	n	n	n	n	n	x	x
COc1ccc(NC(=O)Cc2ccccc2)cn1	n	n	n	n	n	x	x

Assay outcomes as filed in PubChem BioAssay.
